Consider 31 molecules from PubChem BioAssay (Tox21).

SMILES strings stand for the structures. A number with no mark means an inactive call. Results filed as inconclusive are left out. Active and inactive are the calls of the source. Unless noted, calls follow the shape of the dose curve; as a rule, active = well fitted curve in the direction sought with a large enough effect in the repeat runs; inconclusive = weak or mixed curves; inactive = no such curve, though single readings can be large; an effect the other way counts as inactive or inconclusive.

Experiment [1] in a line: qHTS assay to identify small molecule HDAC inhibitors (AID 1259364).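 Also: wild-type HCT-116 cells with endogenous class I/II HDAC activity; top concentration of the series differs between compounds; nearly all actives have a fitted effect of over 45% in size.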 The essentials:
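Cells (HCT-116, wild type) are seeded at 1,500 per well, incubated overnight, treated with compound in DMSO for 2 hr, then developed with HDAC-Glo I/II reagent for 30 min at room temperature.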
(In general: qHTS replaces the single test concentration by a dilution series.)

Experiment [2] can be described thus: qHTS assay to identify small molecule HDAC inhibitors - cell viability counter screen (AID 1259365). Also: series mostly up to about 92 µM; nearly all actives have a fitted effect of over 50% in size. The gist of the method:
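HCT-116 (wild type), 1,500 cells/well, overnight 37C/5% CO2; compound in DMSO 2hr; CellTiter-Glo 30min RT; luminescence read.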

Experiment [3] is described as follows: qHTS assay to identify small molecule agonists of the sonic hedgehog signaling (Shh) pathway - cell viability counter screen (AID 1259366). Also: nearly all actives have a fitted effect of over 50% in size. Also: potency is read from the fitted curve at half-maximal effect. The gist of the method: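 CellTiter-Fluor fluorescence read-out, 1 hr at 37C, added after 23hr compound exposure. Cells: 3T3 Gli1-Luc, an NIH/3T3 clone with stably integrated Gli1-Luc reporter, plated 4hr before compound.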

Experiment [4] is described as follows: qHTS assay to identify small molecule antagonists of the sonic hedgehog signaling (Shh) pathway - cell viability counter screen (AID 1259367). Also: nearly all actives have a fitted effect of over 55% in size. Also: potency is read from the fitted curve at half-maximal effect. The essentials: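 Tox21 library chemicals were tested on a Gli1-Luc NIH/3T3 clone (2,000 cells/well) stimulated by conditioned medium; viability was quantified as fluorescence from CellTiter-Fluor reagent added at 23 hr.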

Experiment [5] in a line: qHTS assay to identify small molecule agonists of the sonic hedgehog signaling (Shh) pathway (AID 1259368; calls by dose curve;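 also: NIH/3T3-derived 3T3Gli1-Luc cells carrying a stable Gli1-driven firefly luciferase reporter; series mostly up to about 92 µM; nearly all actives have a fitted effect of over 15% in size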). The gist of the method: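 Cells of a mouse NIH/3T3 clone stably expressing luciferase under the Gli1 transcriptional response element are exposed to test chemicals for 24 hr at 37 C. Pathway activation is detected as a rise in luminescence.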
Experiment [6] in a line: qHTS assay to identify small molecule antagonists of the sonic hedgehog signaling (Shh) pathway (AID 1259369; calls by dose curve; also: nearly all actives have a fitted effect of over 45% in size). The essentials:
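Cells are plated and held 4hr at 37 C, compounds (DMSO) are pinned in, conditioned medium is added to stimulate the pathway, and after 24hr luciferase reagent is added for 30min before luminescence is read.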

Experiment [7] can be described thus: qHTS assay to identify small molecule agonists of the androgen receptor (AR) signaling pathway in the presence of an antagonist - cell viability counter screen (AID 1259379).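 Also: MDA-kb2 human breast cancer cells carrying an MMTV luciferase reporter; series mostly up to about 92 µM; nearly all actives have a fitted effect of over 25% in size.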 The gist of the method: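 Cytotoxicity is assessed by CellTiter-Fluor in MDA-kb2 cells carrying an MMTV-driven luciferase reporter. Cells receive 3.0uM nilutamide plus compounds at 15 concentrations and incubate 16 hr at 37C without CO2 before fluorescence reading.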

A short description of experiment [8]: qHTS assay to identify small molecule agonists of the estrogen receptor beta (ER-beta) signaling pathway - cell viability counter screen (AID 1259380). Also: nearly all actives have a fitted effect of over 30% in size. The essentials:
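Cytotoxicity is measured in parallel with the reporter screen: after 16 hr compound exposure at 37C and a 2 hr LiveBLAzer step, CellTiter-Glo is added to the same ER-beta-UAS-bla HEK293T wells and luminescence read after 30 min.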

Experiment [9] deals with Estrogen receptor beta (Homo sapiens) (UniProt Q92731). Nature of the experiment: qHTS assay to identify small molecule agonists of the estrogen receptor beta (ER-beta) signaling pathway (AID 1259377; active = well fitted activation curve with a large enough effect in the signal ratio in the repeat runs, not every such curve was filed as active; the % refers to the signal ratio). The essentials: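 Beta-lactamase reporter readout: fluorescence of LiveBLAzer B/G FRET substrate after 2 h at room temperature, following 16 h compound treatment of ER-beta-UAS-bla HEK293T cells at 37C in 2% charcoal-stripped FBS medium.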

Experiment [10] shares this target. Nature of the experiment: qHTS assay to identify small molecule antagonists of the estrogen receptor beta (ER-beta) signaling pathway (AID 1259378; active = well fitted inhibition curve with a large enough effect in the signal ratio in the repeat runs, not every such curve was filed as active; the % refers to the signal ratio). The essentials:
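ER-beta-UAS-bla HEK293T cells in 2% charcoal-stripped FBS medium treated with compound plus 1nM final 17-beta-estradiol for 16 hr at 37C. Beta-lactamase reporter read by FRET substrate fluorescence after 2 hours at room temperature.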
% is scaled to controls: 0 for no effect and ±100 for the full control effect.

Sequence of Estrogen receptor beta (Homo sapiens) (Q92731 whole entry, looked up): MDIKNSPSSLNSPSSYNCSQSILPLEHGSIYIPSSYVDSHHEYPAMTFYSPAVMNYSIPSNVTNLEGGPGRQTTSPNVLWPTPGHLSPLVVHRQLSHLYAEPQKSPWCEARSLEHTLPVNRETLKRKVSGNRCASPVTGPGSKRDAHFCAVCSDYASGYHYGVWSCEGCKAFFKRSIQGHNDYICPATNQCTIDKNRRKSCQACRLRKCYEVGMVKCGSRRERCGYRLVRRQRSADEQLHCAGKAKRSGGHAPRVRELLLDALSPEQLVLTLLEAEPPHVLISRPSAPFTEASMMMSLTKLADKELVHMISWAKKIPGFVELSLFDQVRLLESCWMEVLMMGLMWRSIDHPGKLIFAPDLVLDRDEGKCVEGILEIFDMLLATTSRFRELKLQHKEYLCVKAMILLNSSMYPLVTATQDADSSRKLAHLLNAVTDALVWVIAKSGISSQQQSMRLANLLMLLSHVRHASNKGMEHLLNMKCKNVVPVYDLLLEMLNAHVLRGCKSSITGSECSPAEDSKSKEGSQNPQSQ

For the molecule `C[C@H](CCC(=O)O)[C@H]1CC[C@H]2[C@@H]3[C@H](O)C[C@@H]4C[C@H](O)CC[C@]4(C)[C@H]3C[C@H](O)[C@]12C`, the Potency entry in [1], in experiment [3], in experiment [4], in experiment [6] and in [7] was “inactive” each time. Further, the molecule was classed as inactive in [2], in experiment [5] and in experiment [8].

Turning to `C=C(C)[C@@H]1CC[C@@H](C)C[C@@H]1O`, the Potency entry in experiment [1], in experiment [3], in [4], in [6] and in [7] was “inactive” throughout. Further, the molecule was called inactive in experiment [2], in experiment [5] and in experiment [8].

As to `OC(CCN1CCCCC1)(c1ccccc1)c1ccccc1`, the Potency result in experiment [1], in experiment [3], in experiment [4], in experiment [6] and in experiment [7] was “inactive” each time. The result in experiment [2] and in [5] was inactive.

Consider `CC(C)COC(=O)CCCCC(=O)OCC(C)C`, for which the Potency result in experiment [1], in experiment [3], in experiment [4], in [6] and in [7] was “inactive” throughout. The molecule was classed as inactive in experiment [2], in experiment [5] and in experiment [8].

With `O=C(O)/C=C/c1ccccc1`, the Potency entry in experiment [1], in [3], in experiment [4], in experiment [6] and in experiment [7] was “inactive” in each case. The call in experiment [2], in experiment [5] and in experiment [8] was inactive.

On to `CCCCOC(=O)[C@@H](C)Oc1ccc(Oc2ccc(C(F)(F)F)cn2)cc1`, for which the Potency entry in experiment [1], in experiment [3], in [4] and in [9] was “inactive” in each case. Moreover, the molecule was classed as inactive in [2], in experiment [5] and in experiment [10].

Consider `CC(=O)OCC(=O)[C@@]1(O)[C@H](OC(C)=O)C[C@H]2[C@@H]3CCC4=CC(=O)C=C[C@]4(C)[C@@]3(F)[C@@H](O)C[C@@]21C`, for which the Potency result in experiment [1], in experiment [3], in [4], in experiment [6] and in [7] was “inactive” throughout. Also, the outcome in experiment [2], in experiment [5] and in experiment [8] was inactive.

On to `CN[C@@H]1[C@@H](O)[C@@H](O[C@@H]2[C@H](O)[C@H](O[C@H]3OC(CN)=CC[C@H]3N)[C@@H](N)C[C@H]2N)OCC1(C)O` (stereo partly drawn), for which the Potency result in experiment [1], in [3], in [4], in experiment [6] and in experiment [7] was “inactive” throughout. In addition, the call in experiment [2] and in experiment [5] was inactive.

With `CCS(=O)(=O)CCn1c([N+](=O)[O-])cnc1C`, the Potency result in experiment [1], in experiment [3], in experiment [4], in [6] and in experiment [7] was “inactive” in each case. The call in [2], in experiment [5] and in [8] was inactive.

As to `C=C[Si](C)(C)O[Si](C)(C)C=C`, the Potency entry in experiment [1], in experiment [3], in [4], in experiment [6] and in experiment [7] was “inactive” throughout. In addition, the call in experiment [2] and in experiment [5] was inactive.

In the case of `NS(=O)(=O)c1cc2c(cc1Cl)NC(C(Cl)Cl)NS2(=O)=O` (stereo not drawn), the Potency result in [1], in [3], in experiment [4], in experiment [9] and in experiment [7] was “inactive” each time. For the same molecule, the call in experiment [2], in experiment [5] and in experiment [10] was inactive.

As for `C=C(C)C(=O)OCCCCCCOC(=O)C(=C)C`, the Potency entry in experiment [1], in experiment [3], in [4], in [6] and in experiment [7] was “inactive” throughout. Also, the molecule was classed as inactive in experiment [2], in [5] and in experiment [8].

For `C[Si]1(C)N[Si](C)(C)N[Si](C)(C)N1`, the Potency entry in experiment [1], in experiment [3], in [4], in experiment [6] and in [7] was “inactive” each time. Further, the molecule was called inactive in experiment [2], in experiment [5] and in experiment [8].

For the molecule `C=C(C)C(=O)OC`, the Potency result in experiment [1], in [3], in [4], in experiment [6] and in [7] was “inactive” throughout. The outcome in experiment [2], in [5] and in [8] was inactive.

As to `CCCCCCCCCCCCC`, the Potency entry in experiment [1], in experiment [3], in experiment [4], in experiment [6] and in experiment [7] was “inactive” throughout. Moreover, the molecule was classed as inactive in experiment [2] and in experiment [5].

In the case of `CN(C)CCOCCN(C)CCO`, the Potency entry in [1], in experiment [3], in [4], in experiment [6] and in [7] was “inactive” throughout. The result in experiment [2] and in [5] was inactive.

`Nc1c(NC/C=C\COc2cc(CN3CCCCC3)ccn2)c(=O)c1=O`: the values for the activity change, negative = inhibition in [1] and in experiment [6] were -4.93% [at 19 µM] and 0.103% [at 19 µM], respectively. In addition, the values for the activity change, negative = cytotoxicity in [2], in experiment [7] and in experiment [8] were 4.37% [at 19 µM], -0.565% [at 19 µM] and 1.31% [at 19 µM], respectively. The Potency in experiment [3] and in experiment [4] was 5.17 µM (active) each time. For the same molecule, the activity change in [5] was -1% [at 18.9 µM].

`O=C(O)c1c(Cl)ccc(Cl)c1Cl`: the Potency entry in experiment [1], in [3], in [4], in experiment [6] and in experiment [7] was “inactive” throughout. Also, the molecule was called inactive in [2], in [5] and in experiment [8].

Consider `CCC(O)C(C)(C)C` (stereo not drawn), for which the Potency result in experiment [1], in experiment [3], in experiment [4] and in [6] was “inactive” each time. Further, the molecule was classed as inactive in experiment [2], in [5] and in [8].

For the molecule `Cc1nc(C)nc(N2C[C@@H](C)N(c3ccnc([C@@H](C)O)n3)[C@@H](C)C2)n1`, the Potency entry in experiment [1], in [3], in experiment [4], in experiment [6] and in experiment [7] was “inactive” each time. Further, the call in experiment [2] and in [5] was inactive.

In the case of `CCCCC(=O)N(C)C`, the Potency result in experiment [1], in experiment [3], in experiment [4], in experiment [6] and in experiment [7] was “inactive” in each case. Moreover, the result in [2], in [5], in [10] and in [8] was inactive.

With `CCNC(=O)NCCCOc1cccc(CN2CCCCC2)c1`, the Potency result in experiment [1], in [3], in experiment [4], in experiment [6] and in experiment [7] was “inactive” in each case. Also, the outcome in experiment [2], in experiment [5] and in experiment [8] was inactive.

Take `CCCCCCCCOC(C)=O`: the Potency result in experiment [1], in experiment [3], in experiment [4] and in [6] was “inactive” in each case. The molecule was called inactive in experiment [2], in experiment [5] and in [8].

As to `CCC(=O)c1ccc(O)cc1`, the Potency entry in experiment [1], in experiment [3], in [4], in experiment [6] and in experiment [7] was “inactive” throughout. For the same molecule, the molecule was classed as inactive in [2], in experiment [5] and in experiment [8].

With `CCCCC(C)C(=O)O` (stereo not drawn), the Potency result in [1], in [3], in [4], in experiment [6] and in [7] was “inactive” in each case. In addition, the result in [2], in experiment [5] and in experiment [8] was inactive.

Consider `CCCCCCCCCCCCCC(=O)OC`, for which the Potency result in experiment [1], in [3], in experiment [4], in experiment [9] and in experiment [7] was “inactive” in each case. In addition, the outcome in experiment [2], in experiment [5] and in experiment [10] was inactive.

On to `CC(=O)N(CC(O)CO)c1c(I)c(C(=O)NCC(O)CO)c(I)c(C(=O)NCC(O)CO)c1I` (stereo not drawn), for which the Potency result in experiment [1], in experiment [3], in [4] and in [6] was “inactive” in each case. For the same molecule, the molecule was called inactive in experiment [2], in experiment [5] and in experiment [8].

Take `Nc1ccc(/C=C/c2ccc(N)cc2S(=O)(=O)O)c(S(=O)(=O)O)c1`: the activity change, negative = inhibition in [1] was 6.62% [at 0.349 µM]; in [6], 1.08% [at 0.349 µM]. The activity change, negative = cytotoxicity was 0.175% [at 0.349 µM] in experiment [2], 1.1% [at 0.35 µM] in experiment [7] and 1.15% [at 0.349 µM] in experiment [8]. For the same molecule, the viability change, negative = cytotoxic is 0.832% [at 0.349 µM] in experiment [3] and 1.69% [at 0.349 µM] in [4]. Moreover, in experiment [5], the activity change is -0.943% [at 0.349 µM].

For `COc1cc(C=O)ccc1OC(=O)C(C)C`, the Potency entry in [1], in [3], in [4], in [6] and in experiment [7] was “inactive” each time. Further, the molecule was classed as inactive in experiment [2] and in experiment [5].

As for `CC(Cl)COP(=O)(OCC(C)Cl)OCC(C)Cl` (stereo not drawn), the Potency entry in [1], in experiment [3], in [4], in experiment [9] and in experiment [7] was “inactive” in each case. The result in experiment [2], in [5] and in experiment [10] was inactive.

Take `CCCCC(CC)C(=O)OC(C)C` (stereo not drawn): the Potency entry in [1], in [3], in [4], in experiment [6] and in experiment [7] was “inactive” each time. For the same molecule, the molecule was called inactive in experiment [2], in [5] and in experiment [8].
